Results taken from the supplement of paper PMC6555819.

Legend:
Assay in all cases: PBM binding z-score (relative to random genomic background probes); higher = stronger binding; sequences stand for … in GC…GCGATTGACAGCGTAGAATGAAGG
[1] = system: FXR:RXRa (NR concentration 270 nM, RXRa partner concentration 90 nM)
In short: (§1)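 Regression normalization was applied to scanned fluorescence from custom Agilent 4×180K protein-binding microarrays. Before scanning, arrays were incubated 1 h with ligand-free nuclear receptor dimers, and binding was detected with antibodies against each partner (one per run). Binding z-scores use the random background probes as reference.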

[2] = system: LXRa:RXRa (NR concentration 270 nM, RXRa partner concentration 90 nM)
In short: as §1

[3] = system: LXRa homodimer (NR concentration 270 nM)
In short: as §1

[4] = system: LXRb:RXRa (NR concentration 270 nM, RXRa partner concentration 90 nM)
In short: as §1

[5] = system: LXRb homodimer (NR concentration 270 nM)
In short: as §1

[6] = system: PPARa:RXRa (NR concentration 270 nM, RXRa partner concentration 90 nM)
In short: as §1

[7] = system: PPARg:RXRa (NR concentration 180 nM, RXRa partner concentration 90 nM)
In short: as §1

[8] = system: PPARg:RXRa 270nM:90nM, anti-RXR (NR concentration 270 nM, RXRa partner concentration 90 nM)
In short: as §1

[9] = system: PPARg:RXRa 30nM:10nM, anti-RXR (NR concentration 30 nM, RXRa partner concentration 10 nM)
In short: as §1

[10] = system: PPARg:RXRa 90nM:30nM, anti-RXR (NR concentration 90 nM, RXRa partner concentration 30 nM)
In short: as §1

Sequence	PBM binding z-score [1]	PBM binding z-score [2]	PBM binding z-score [3]	PBM binding z-score [4]	PBM binding z-score [5]	PBM binding z-score [6]	PBM binding z-score [7]	PBM binding z-score [8]	PBM binding z-score [9]	PBM binding z-score [10]
CGTCAAAGTTCAACTAAGTTAACGTAAAGCACGC	7.25	5.95	4.61	4.33	2.56	4.99	5.09	5.05	2.33	4
CGTCCGAGGTCAAAGGTCAGTGAAGAGATGACGG	8.25	7.31	3.51	7.09	2.24	7.17	11.3	9.76	8.58	11.5
TCTCGGAGGACACGAAAGGGCAGAGCTCGACATC	0.131	0.581	-0.282	-0.082	-0.72	0.48	0.29	0.85	1.65	1.2
CGAACTAGGTCAAAGGACAGGGAAAGGCGACGTA	4.04	2.31	-0.139	1.77	-0.371	5.35	10.4	8.79	8.45	9.16
CGAACCAGGTCACCAGGACAGTGAAGAGGTTGGA	5.33	3.4	0.19	2.53	-0.432	4.96	6.6	5.66	2.44	4.73
CGTCCAAGGTCATAGGAGTTCAGTGAAGACAGAT	7.7	7.41	5.13	5.15	0.66	5.9	4.86	5.44	1.9	4.2
GATACAGAGTCAGCTAGAGGCCAGAGTATGGAAA	-0.527	-0.699	-0.703	-0.919	-1.16	-0.619	0.312	-0.242	-0.296	-0.352
AGTCAAAGTTGATCTAGGTAACGTAAGATATGCT	-0.0957	-0.391	-0.431	-0.102	-0.616	0.713	1.39	1.2	0.421	0.958
CGTCTAAGTTCAAGGTAACGTAACAGAAAGCAGC	4.08	3.47	1.01	2.01	0.51	3.18	1.39	2.11	0.885	1.69
TCTTGTAGATCAAAGGTTAAGACAGCCGAAGCCT	1.72	2.27	0.473	2.31	-0.101	4.74	8.11	8.23	7.63	8.39
TTACCAAGGTGAAAGGTCGGTGATGCACGCCTTG	2.27	1.8	-0.377	1.34	-0.609	4.27	7.36	6.88	6.6	7.95
CGTCGGAGGACAGAAGGTCAGAGCTGTCCGCTTT	1.32	1.68	0.0253	1.19	-1.11	1.85	-0.101	1.07	-0.708	0.0661
GCTCGGAGGACAAGGTCAGGGCTTTGTCCGTAGA	2.38	2.11	-0.64	1.71	-0.689	2.95	1.07	1.94	-0.338	0.806
AATACAGGGTCACTGGGCCAGAGTAGGTACGAAT	6.75	5.6	1.01	4.21	0.418	6.23	8.71	6.98	3.69	5.91
CGAACTAGGTCAAACGACAGTGAAAGGCGACGTA	4.81	2.87	0.0143	2.12	0.102	5.14	8.27	6.9	5.2	7.3
CGTCCAAGGTCATGGGAGGTCAGTGAAGACAGAT	7.92	7.36	5.12	6.35	0.656	6.08	6.25	6.11	2.74	5.07
CCTCGGAGGACAGAAGGTCAGATCTGTCCGCTTT	1.34	1.57	0.283	1.25	-0.347	1.62	0.155	0.812	-0.772	0.0725
CGTCCAAGGTCATAAGAGGTCAGTGAAGACAGAT	7.91	7.9	5.88	7.04	2.11	5.7	5.38	5.99	2.54	4.85
CGTCCAAGGTCAGATAGGTCAGTGAATGCCGAGT	5.44	3.81	1.77	3.45	0.397	4.33	2.66	3.09	0.662	1.9
AGAACGAGGGCAATGAGTTCATAGCACGGGTGGC	1.78	2.26	1.48	1.11	-0.445	2.83	2.16	1.57	0.0417	0.912
CGTCCAAGGTCATACGAGGTCAGTGAAGACAGAT	7.86	7.57	5.5	6.63	1.78	5.87	5.57	5.9	2.88	4.6
AATACAGGATCACTAGGCCAGAGTAGGTACGAAT	-0.102	-0.204	-0.28	-0.407	-0.237	0.128	1.19	0.718	0.264	0.869
ATATGGAGGTTAGGGTCATTCAGAAAGTAGGGAA	5.28	4.25	1.34	4.8	2.02	5.63	5.01	4.47	1.89	3.76
GCTGCTAGGTTAACTGATGGTCAGCTAAAGCTCG	-0.137	1.44	-0.782	0.138	-0.9	0.846	-0.15	0.209	-0.499	-0.243
